Bioassay records (PubChem BioAssay)
Sm TGR inh = blocks Schistosoma mansoni thioredoxin glutathione reductase; purified TGR, DTNB reduction, TNB absorbance 405 nm; 360,000 compounds, 3% hits; Potency, µM (highest dose often 114 µM), for inactives: at the top dose activity change, negative = inhibition, usual class: inhibitors; Q962Y6; also: nearly all actives have a fitted effect of over 60% in size
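First, TGR (20 nM dispensed) and NADPH were mixed with compound. Second, a 15 min room-temperature incubation followed. Third, further NADPH and then DTNB were added to start the reaction. Finally, TNB absorbance was monitored kinetically.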
RE007 growth inh = less growth of the S. pombe RE007 Vpr strain; Potency, µM (series often up to 92.2 µM), without a hit: at the top dose activity change, negative = less growth, most hits filed as inhibitors; 360,000 compounds, 0.21% hits; AID 651644; S. pombe RE007 Vpr strain, BacTiter-Glo ATP luminescence, 24 h; active = well fitted falling curve with a large enough effect; inconclusive = small, poorly fitted or top-dose-only effect; inactive = no such curve, though single readings can be large or run the other way; also: nearly all actives have a fitted effect of over 50% in size
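Fission yeast strain RE007, carrying one chromosomally integrated HIV-1 vpr copy, was seeded at OD 0.01 in PMG+AL medium with 23 nL pinned compound. After 24 h at 30 °C and 99% humidity, viability was read by BacTiter-Glo luminescence.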
Giardia FBPA inh = inhibitors of Giardia lamblia fructose-1,6-bisphosphate aldolase | Potency, µM (titrated, usually from 59.6 µM), inactives show at the top dose activity, negative = inhibition, actives largely listed as inhibitors | 290,000 compounds, 0.71% hits | purified Giardia FBPA; also: nearly all actives have a fitted effect of over 55% in size
Target sequence (A8B2U2 whole entry, looked up): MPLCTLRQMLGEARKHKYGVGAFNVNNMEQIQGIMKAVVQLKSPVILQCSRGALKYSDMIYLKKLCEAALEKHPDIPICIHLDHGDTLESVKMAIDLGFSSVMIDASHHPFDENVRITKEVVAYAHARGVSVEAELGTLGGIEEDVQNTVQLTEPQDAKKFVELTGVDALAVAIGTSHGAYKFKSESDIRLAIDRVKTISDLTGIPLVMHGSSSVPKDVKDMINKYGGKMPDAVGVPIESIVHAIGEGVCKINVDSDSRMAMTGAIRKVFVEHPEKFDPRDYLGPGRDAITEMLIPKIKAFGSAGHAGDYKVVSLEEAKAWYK
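Giardia FBPA (40 nM reagent) was preincubated 10 min at RT with compound (up to 57.5 uM final), then substrate plus GAPDH/TPI/NAD/arsenate coupling system with diaphorase/resazurin was added; resorufin fluorescence (525/598 nm) was read after 20 min.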
AmpC inh no detg = inhibitors of E. coli AmpC beta-lactamase without detergent; AmpC nitrocefin hydrolysis, absorbance 480 nm, 0.0001% Triton; 330,000 compounds, 0.52% hits; Potency, µM (titrated, usually from 57.1 µM), for the others: top-dose activity change, negative = inhibition, hits mostly inhibitors; P00811; AID 485341;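 also: plate controls were no compound for no effect and no enzyme for full effect; nearly all actives have a fitted effect of over 20% in size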
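20 mM phosphate pH 7.0 + 0.01% (detergent screen) or 0.0001% Triton X-100; 5.3 nM AmpC reagent; cpd preinc 15 min RT; nitrocefin (800 uM stock) to start; A480 q20 s × 4 min; Activity was normalised to no-enzyme and no-compound control wells.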
AmpC inh detg = AmpC beta-lactamase inhibition with detergent present | P00811 | AmpC hydrolysis of nitrocefin, absorbance 480 nm, 0.01% Triton | Potency, µM (doses to about 114 µM), inactives show at the highest dose activity change, negative = inhibition, actives largely listed as inhibitors | 370,000 compounds, 0.041% hits | AID 485294;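 also: 0% = no-compound wells and -100% = no-enzyme wells; nearly all actives have a fitted effect of over 25% in size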
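20 mM phosphate pH 7.0 + 0.01% (detergent screen) or 0.0001% Triton X-100; 5.3 nM AmpC reagent; cpd preinc 15 min RT; nitrocefin (800 uM stock) to start; A480 q20 s × 4 min; Activity was normalised to no-enzyme and no-compound control wells.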
* = called active by the depositor; [ ] = remark or other dose. Only some compounds are listed: those with a hit (about 3.4% of all), similar ones and a draw of the others. Unless noted, calls follow the shape of the dose curve; as a rule, active = well fitted curve in the direction sought with a large enough effect; inconclusive = small, poorly fitted or top-dose-only effect, or another doubt; inactive = no such curve, though single readings can be large; an effect the other way counts as inactive or inconclusive. Unless noted, % is scaled to controls: 0 for no effect and ±100 for the full control effect; potency is read from the fitted curve at half-maximal effect.

`Cn1c(=O)c2c(nc(CN3CCN(C(=O)c4ccco4)CC3)n2Cc2cccc(Cl)c2)n(C)c1=O` gave Sm TGR inh 25µM*, RE007 growth inh -2%, Giardia FBPA inh -1%, AmpC inh no detg 167% and AmpC inh detg -5%.
Screening COC(=O)COc1cccc2c(=O)n(CC(=O)N3CCCc4ccccc43)ccc12 returned Sm TGR inh 2%, RE007 growth inh 6%, Giardia FBPA inh 0%, AmpC inh no detg 0.63µM* and AmpC inh detg inconclusive.
Screening CSc1ccccc1C(=O)C1CCCN(C(=O)c2cc(C(C)C)no2)C1 (centres undefined) returned Sm TGR inh 22µM*, RE007 growth inh -22%, Giardia FBPA inh 2%, AmpC inh no detg 56% and AmpC inh detg -12%.
`CC[C@H]1CN(C)C[C@@]2(C(=O)OC)Cc3c([nH]c4ccccc34)C(=O)C[C@@H]12` gave RE007 growth inh 13%.
For CN(C)c1ccc(-c2csc(C(O)c3ccc(F)cc3)n2)cc1 (centres undefined) the results were RE007 growth inh 5%[18.4 µM].
Screening Cc1cc(C)c(NC(=O)Cn2c(=O)n(Cc3ccc4c(c3)OCO4)c(=O)c3ccc(C(=O)NC4CCCCC4)cc32)c(C)c1 returned Sm TGR inh 5% and AmpC inh detg 0%.
Cc1ccc(NC(=O)COC(=O)/C=C/c2cccs2)cc1 was read as Sm TGR inh -8%, RE007 growth inh 9%, Giardia FBPA inh 1%, AmpC inh no detg -23% and AmpC inh detg -7%.
`CC(C)C[C@H]1CN=C(N(C)C)N1CC(C)C` gave RE007 growth inh 2% and AmpC inh no detg -14%.
CC(=O)O/N=C1\C(=O)N(Cc2ccc(C)cc2)c2ccccc21 was read as Sm TGR inh 16µM*, RE007 growth inh 7%, Giardia FBPA inh 8%, AmpC inh no detg -31% and AmpC inh detg inconclusive.
For NC1=NC(=O)/C(=C/c2cccc(-c3ccc(S(N)(=O)=O)cc3)c2)S1 the results were Sm TGR inh 10µM*, RE007 growth inh -4%, Giardia FBPA inh -1%, AmpC inh no detg -58% and AmpC inh detg -2%.
O=C1CSC(c2ccc3c(c2)OCO3)N1c1ccc(Oc2ccccc2)cc1 (centres undefined) was read as Sm TGR inh 32µM*, RE007 growth inh 20%[3.69 µM], Giardia FBPA inh -1%, AmpC inh no detg -29% and AmpC inh detg -14%.
O=C(CSc1oc(-c2ccco2)nc1S(=O)(=O)c1ccc(F)cc1)NCC1CCCO1 (centres undefined) was read as Sm TGR inh 0%, RE007 growth inh 2%, Giardia FBPA inh 7%, AmpC inh no detg -1% and AmpC inh detg -1%.
O=C(NCc1ccco1)c1c2c(nc3ccccc13)CCC2 was read as Sm TGR inh 40µM*, RE007 growth inh -20%, Giardia FBPA inh -16%, AmpC inh no detg -23% and AmpC inh detg -13%.
`Cc1csc(NC(=O)C2CSC3(C)CCC(=O)N23)n1` (centres undefined) gave Sm TGR inh -21%, RE007 growth inh -3%, AmpC inh no detg -17% and AmpC inh detg -4%.
For CCN(CC)CCn1c2c(c(SCC(=O)Nc3cccc(C(C)=O)c3)nc1=O)CCCC2 the results were Sm TGR inh 45µM*, RE007 growth inh -13%, AmpC inh no detg 54% and AmpC inh detg 1%.
CCOC(=O)C1=C(C)OC(N)=C(C#N)C1c1cc(SCC)oc1C (centres undefined) was read as Sm TGR inh 45µM*, RE007 growth inh inconclusive, Giardia FBPA inh -22%, AmpC inh no detg -14% and AmpC inh detg 3%.
Cc1ccccc1CN(C)C(=O)COC(=O)c1ccc2[nH]c(C)c(C)c2c1 was read as RE007 growth inh 2% and AmpC inh no detg -6%.
O=C(CCl)N1N=C(c2ccco2)CC1c1cccs1 (centres undefined) was read as Sm TGR inh 3.2µM*, RE007 growth inh -13%, Giardia FBPA inh -6%, AmpC inh no detg -20% and AmpC inh detg -9%.
